Experiment in all cases: NCI-60 one-dose screen, 48 h (100 = growth as untreated, 0 = no growth, -100 = all killed)
In one experiment the test system is HCT-15 colon. To be noted: 10 µM unless noted.
A further experiment concerns HT29 colon. To be noted: 10 µM unless noted.
The test system of the next experiment is SNB-19 CNS. The note with it: 10 µM unless noted.
The next experiment has as its system U251 CNS. To be noted: 10 µM unless noted.
For another experiment, the system named is PC-3 prostate. The note with it: 10 µM unless noted.
In a further experiment the test system is SK-MEL-5 melanoma. The note with it: 10 µM unless noted.
The test system of the next experiment is UACC-62 melanoma. The note with it: 10 µM unless noted.
In the next experiment the test system is LOX IMVI melanoma. The note with it: 10 µM unless noted.
The next experiment concerns EKVX NSCLC. To be noted: 10 µM unless noted.
In a further experiment the test system is SN12C renal. To be noted: 10 µM unless noted.
The next experiment relates to UO-31 renal. The note with it: 10 µM unless noted.
A further experiment has as its system TK-10 renal. The note with it: 10 µM unless noted.
For the next experiment, the system named is ACHN renal. The note with it: 10 µM unless noted.
A further experiment relates to CAKI-1 renal. To be noted: 10 µM unless noted.
For a further experiment, the system named is HL-60(TB) leukemia. The note with it: 10 µM unless noted.
For a further experiment, the system named is CCRF-CEM leukemia. To be noted: 10 µM unless noted.
For another experiment, the system named is SNB-75 CNS. The note with it: 10 µM unless noted.
The next experiment deals with SK-MEL-28 melanoma. To be noted: 10 µM unless noted.
The test system of another experiment is SK-MEL-2 melanoma. To be noted: 10 µM unless noted.
Another experiment relates to A498 renal. To be noted: 10 µM.

Results on six compounds are retold here after PubChem BioAssay (NCI).

About 83,000 compounds went through this panel and 20% of them were active in at least one assay; those are over-represented in the sample as a whole.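 Method: cells in 96-well plates; compound added at one concentration; 48 h incubation; percent growth measured; values under 10 scored active.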 A number with no mark means an inactive call. Activity calls are given as the source filed them.

`COc1ccc(NC([Se])=NC23CC4CC(CC(C4)C2)C3)cc1`: the growth was 9.68% (active) with HCT-15 colon; 5.56% (active) in the experiment with HT29 colon; 15.7% with SNB-19 CNS; -31% (active) with U251 CNS; 7.99% (active) with PC-3 prostate; -85.5% (active) with SK-MEL-5 melanoma. Moreover, the growth with UACC-62 melanoma was -24.3% (active); in the experiment with LOX IMVI melanoma, 3.59% (active); with EKVX NSCLC, -14.3% (active); with SN12C renal, 4.39% (active); in the experiment on UO-31 renal it was -27.3% (active); in the experiment with TK-10 renal, -40.9% (active). Also, the growth is 0.201% (active) with ACHN renal, -31% (active) in the experiment with CAKI-1 renal, -11.8% (active) with HL-60(TB) leukemia and 5.94% (active) in the experiment on CCRF-CEM leukemia.

Turning to `COc1cc([N+](=O)[O-])c2nc(C)ccc2c1[N+](=O)[O-]`, the growth in the experiment on HCT-15 colon was 92.9%; in the experiment on SNB-75 CNS it was 109%; with SNB-19 CNS, 95.2%; in the experiment with U251 CNS it was 90%; in the experiment with PC-3 prostate it was 93.9%; with SK-MEL-5 melanoma, 93.6%. The growth was 86.7% in the experiment with UACC-62 melanoma; 71.5% in the experiment on LOX IMVI melanoma; 103% in the experiment on SK-MEL-28 melanoma; 102% in the experiment with SK-MEL-2 melanoma; 112% with EKVX NSCLC; 89% in the experiment on SN12C renal. For the same compound, the growth in the experiment on UO-31 renal is 74.9%; in the experiment with TK-10 renal, 122%; in the experiment on ACHN renal it was 89.5%; in the experiment on CAKI-1 renal, 104%; with A498 renal, 121%; in the experiment on CCRF-CEM leukemia, 91.3%.

For `CCCCCCCOC(C(=O)OCCN(CC)CC)(c1ccccc1)c1ccccc1`, the growth with HCT-15 colon was 49.9%; with HT29 colon it was 31.4%; in the experiment with SNB-19 CNS, 94%; in the experiment on U251 CNS, 77.8%; in the experiment on PC-3 prostate it was 61.2%; in the experiment with SK-MEL-5 melanoma, 78.2%. Further, the growth was 103% in the experiment with UACC-62 melanoma; 92.2% in the experiment on LOX IMVI melanoma; 96% in the experiment on SK-MEL-28 melanoma; 103% with SK-MEL-2 melanoma; 76.1% in the experiment on EKVX NSCLC; 93.6% with SN12C renal. Besides, the growth in the experiment on TK-10 renal was 77.8%; in the experiment with ACHN renal it was 92.3%; with CAKI-1 renal, 65.4%; in the experiment with A498 renal, 82.4%; in the experiment with HL-60(TB) leukemia it was 79.1%; in the experiment with CCRF-CEM leukemia, 82.5%.

As to `Clc1ccc(N2COOC3(OOC2)C2CC4CC(C2)CC3C4)cc1`, the growth in the experiment on HCT-15 colon was 64%; in the experiment with HT29 colon, 60%; in the experiment with SNB-19 CNS, 74.3%; with U251 CNS it was 28.4%; in the experiment with PC-3 prostate, 53.7%; in the experiment with SK-MEL-5 melanoma, 55.5%. Also, the growth with UACC-62 melanoma is 39.4%; with LOX IMVI melanoma it was -83.1% (active); in the experiment with SK-MEL-28 melanoma it was 103%; in the experiment with EKVX NSCLC, 64.2%; with SN12C renal, 66.9%; in the experiment on UO-31 renal, -92.1% (active). For the same compound, the growth in the experiment with TK-10 renal was 27.2%; in the experiment on ACHN renal, 29.4%; in the experiment on CAKI-1 renal it was 52.3%; with A498 renal, 96.8%; in the experiment on HL-60(TB) leukemia it was -58% (active); in the experiment on CCRF-CEM leukemia, -50.3% (active).

For the compound `COc1ccc(/C=C\c2cc(OC)c(OC)c(OC)c2)c(NS(=O)(=O)c2ccc(Cl)cc2)c1O`, the growth was 13.4% in the experiment on HCT-15 colon; 17.1% in the experiment on HT29 colon; 53.4% in the experiment on SNB-19 CNS; 12.3% in the experiment with U251 CNS; 26.1% in the experiment with PC-3 prostate; -1.82% (active) in the experiment on SK-MEL-5 melanoma. The growth is 40.9% in the experiment with UACC-62 melanoma; 10.7% in the experiment on LOX IMVI melanoma; 60.3% in the experiment on SK-MEL-28 melanoma; 22.1% in the experiment on SN12C renal; 33.7% with UO-31 renal; 25.1% in the experiment on TK-10 renal. The growth was 25.9% in the experiment with ACHN renal; 28.1% in the experiment with CAKI-1 renal; -13% (active) in the experiment with A498 renal; -38.8% (active) in the experiment on HL-60(TB) leukemia; 7.81% (active) in the experiment with CCRF-CEM leukemia.

On to `COC[C@@H]1C[C@@]2(C)[C@@H](CC[C@@H]3[C@@H]2CC[C@@]2(C)[C@H]3CC[C@]2(C)O)CC1=O`, for which the growth in the experiment on HCT-15 colon was 94.8%; with HT29 colon it was 83.4%; in the experiment with SNB-19 CNS it was 113%; with U251 CNS it was 93.7%; with PC-3 prostate, 96.8%; in the experiment on SK-MEL-5 melanoma it was 106%. The growth is 100% with UACC-62 melanoma; 95.2% in the experiment on LOX IMVI melanoma; 96.4% in the experiment with SK-MEL-28 melanoma; 83.2% in the experiment on SK-MEL-2 melanoma; 107% with SN12C renal; 91.1% with UO-31 renal. Moreover, the growth in the experiment on TK-10 renal was 85.2%; in the experiment on ACHN renal, 92.6%; with CAKI-1 renal it was 94.4%; in the experiment on A498 renal it was 111%; in the experiment on HL-60(TB) leukemia, 78.6%.
